Assay results: the OligoGym collection

target: S100P; experiment: pooled miR-30 sensor sort-seq; sequence = guide strand; conditions: shRNA
Note: reference of the scale not given here.

Row | Sequence | sensor-assay potency score (higher = more potent)
1 | AAGACGTCTATGATCATGCCCA | 0.0811
2 | TTGAGCAATTTATCCACGGCAT | -0.537
3 | TACTTGTGACAGGCAGACGTGA | -0.639
4 | TTCCACTCTGCAGGAAGCCTGG | -1.03
5 | TTGGTCAGGGTCTGCGTGCTGC | -0.458

target: SACS; experiment: as above; conditions: shRNA

Row | Sequence | sensor-assay potency score (higher = more potent)
6 | TTTTCTGTGACAACTCATCTGA | 0.17
7 | TTCATAAACAAGTCTTTGCGGG | -0.207
8 | TAGAGTATCAACAACAATGTCA | 0.305
9 | TTTTAGATTAGTCTGCTGCAGA | -0.586
10 | TTTCTGACAGCTGAACTCCTAC | -0.234
11 | ATAACTTTGCAACTCGTCCTTC | 0.248
12 | TAAAATATCATCTTTTGCCATA | -0.814
13 | TTTCACAATAACATGTCTCATG | -0.427
14 | TTTGAGAGTAAGTCTGTCCGGC | 0.448
15 | TTTCCAACCATCTTCTACCATC | -0.995
16 | TTGACTTTACCAATCTACCATC | -1.12
